PINK1 expr mod = changes PINK1 expression; PINK1 immunofluorescence, high-content cytometry, 24 h; Potency, µM (highest dose often 76.6 µM), inactives show at the top dose activation (PINK1 increase), hits mostly activators; 410,000 tested, 0.2% active; AID 624263; active = well fitted activation curve with a large enough effect; inconclusive = small, poorly fitted or top-dose-only effect; cell line not stated here; note: % of control where 0% means no effect; nearly all actives have a fitted effect of over 65% in size
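Measures PINK1 amount and localization on or inside mitochondria by immunofluorescence. Stable cells get compounds at 5 concentrations for 24 hours before fixation and staining; CCCP controls included.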
KB-V1 MDR tox = kills drug-selected multidrug resistant KB-V1 cells; KB-V1 MDR cells viability, CellTiter-Glo, 72 h; Potency, µM (doses to about 46.1 µM), usual class: cytotoxic; 400,000 tested, 3.4% active; AID 1347076; note: % is set by controls: 0 for no effect and ±100 for the full control effect; nearly all actives have a fitted effect of over 60% in size
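KB-V1 cells (P-gp-expressing MDR subline of KB-3-1) in phenol-red-free DMEM with 10% FBS were exposed to library compounds over a concentration series for 72 h at 37 degrees C. Viability read by CellTiter-Glo luminescence; concentration-effect curves fitted after normalization.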
KB-3-1 tox = KB-3-1 parental cell cytotoxicity; 400,000 tested, 1.4% active; AID 1347075; KB-3-1 viability, CellTiter-Glo ATP luminescence, 72 h; Potency, µM (titrated, usually from 46.1 µM), actives largely listed as cytotoxic; note: % is set by controls: 0 for no effect and ±100 for the full control effect; nearly all actives have a fitted effect of over 60% in size
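Cells are dispensed, compounds pinned in, plates held at 37 °C for 72 h, then CellTiter-Glo is added and luminescence read after 10 minutes. Cell line: parental KB-3-1 in phenol-red-free DMEM, 10% FBS.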
MCF10A rereplic = inducers of DNA re-replication in MCF 10A breast cells; MCF 10A DNA re-replication, Hoechst nuclear intensity, 48 h; Potency, µM (series often up to 46.1 µM), for the others: top-dose activity, positive = re-replication, usual class: activators; 350,000 tested, 2.9% active; note: % of control where 0% means no effect; nearly all actives have a fitted effect of over 50% in size
SW480 rereplic = DNA re-replication induction in SW480 cells; Potency, µM (highest dose often 46.1 µM), for the others: at the top dose re-replication activation, hits mostly activators; 340,000 tested, 1.8% active; SW480 DNA re-replication, Hoechst DNA content imaging, 48 h; note: % of control where 0% means no effect; nearly all actives have a fitted effect of over 55% in size
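Quantitative HTS format with DMSO vehicle controls; 48 hr drug incubation at 37 C, then 40 min Hoechst staining and scanning imager measurement at 405 nm excitation.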
An asterisk follows results filed as active; i = inactive; ? = inconclusive; . = no result shown; [ ] = another dose, or the depositor's remark. Rows were chosen to be rich in hits. Some 6.7% of all compounds tested hit in one or more screens of this group. Unless noted, calls come from the whole dose curve; as a rule, active = well fitted curve in the direction sought with a large enough effect; inconclusive = small, poorly fitted or top-dose-only effect, or another doubt; inactive = no such curve, though single readings can be large; an effect the other way counts as inactive or inconclusive. Potency is the fitted concentration of half-maximal effect.

SMILES | PINK1 expr mod | KB-V1 MDR tox | KB-3-1 tox | MCF10A rereplic | SW480 rereplic
Cc1nc2ccccc2c(=O)n1Cc1ccco1 | 3.6% | i | i | -0.2% | 2.3%
O=C(N[C@@H]1C/C=C\C[C@H](CC(=O)N(CCO)Cc2ccccc2)C(=O)N[C@@H](Cc2ccccc2)COC1=O)OCC1c2ccccc2-c2ccccc21 | 0.6% | i | ? | 13µM* | ?
C[n+]1ccc(/C=C/c2cc[n+](C)c3ccccc23)c2ccccc21 | 3.98µM* | i | ? | . | .
O=C(NCc1ccccc1)[C@]1(C(F)(F)F)C[C@H](CCc2ccccc2)CCCO1 | -0.1% | i | i | 1.84µM* | -4.3%
CC1Cc2ccccc2N1C(=O)c1cc2sccc2n1Cc1ccc(F)cc1 (stereo not drawn) | 2.1% | 20.6µM* | ? | ? | ?
O=C1c2ccccc2CCc2ccccc21 | 2.8% | i | i | -2.1% | -1.1%
CC1CNC(=S)N(c2ccccc2)C1=O (stereo not drawn) | -3.8% | i | i | -1.1% | -4.1%
Cc1cccc(NC(=O)N2C3CCCC2CC(NC(=O)C(C)(C)C)C3)c1 (stereo not drawn) | 3.1% | i | i | ? | ?
Cc1c(Cl)cccc1Nc1ccccc1C(=O)O | -0.3% | i | i | ? | -2.8%
O=C(/C=C/c1ccc([N+](=O)[O-])cc1)c1ccccc(=O)c1O | -5.7% | 1.03µM* | ? | 2.91µM* | 5.8µM*
O=C(N/N=C/C=C\c1ccccc1)c1cnccn1 | 0.7% | i | i | 0.0% | -0.5%
C[C@H](NC(=O)c1ccco1)C(=O)Nc1nc(-c2ccccn2)cs1 | -2.5% | 4.11µM* | i | 2.4% | ?
CCOC(=O)N1CCN(C(=O)c2cccc(S(=O)(=O)Nc3ccccc3Cl)c2)CC1 | 4.6% | 18.4µM* | i | 0.5% | -3.8%
CCOCCOC(=O)c1[nH]c2c(c1C)C(=O)CC(c1ccccc1)C2 (stereo not drawn) | 1.1% | 1.03µM* | 0.92µM* | ? | 0.517µM*
CCC(C)Sc1ccc([C@@H]2[C@H]3C(=O)N(CC)C(=O)[C@H]3[C@]3(C(=O)OC)CCCCN23)cc1 (stereo partly drawn) | 15.4% | 10.3µM* | ? | 8.4% | ?
C[C@H]1CN([C@@H](C)CO)S(=O)(=O)c2ccc(Br)cc2O[C@H]1CN(C)S(=O)(=O)c1ccccc1 | 3.0% | ? | i | . | .
Cc1ccc(N(Cc2cc3ccccc3[nH]c2=O)C(=O)c2cccs2)cc1C | -0.1% | ? | i | -3.6% | ?
CN(C)S(=O)(=O)c1ccc(C(=O)Oc2cc(=O)[nH]c3ccccc23)cc1 | -1.3% | i | i | 6.51µM* | 4.2%
CCCc1nn2c(C)c(-c3ccccc3)nc2s1 | -0.5% | i | i | . | .
Cc1ccc(S(=O)(=O)Nc2c(NC3CCCCC3)c3ccccc3oc2=O)c(C)c1 | -1.8% | i | i | 7.9% | 11.1%
CC1(C)Cc2c(C#N)c(OCC(=O)c3ccc(Cl)cc3)nc(-c3ccco3)c2CO1 | 6.7% | i | i | 1.8% | -1.6%
Cc1ccc(N2C(=O)c3cccc4c(N)ccc(c34)C2=O)c2cccnc12 | 39.8µM* | 0.581µM* | ? | ? | ?
Cc1ccccc1-c1cncnc1N(C)Cc1ccco1 | -1.9% | . | . | . | .
CCN1CSC(=S)N(Cc2ccccc2)C1 | 4.0% | i | ? | ? | 18.4µM*
CN(C)c1ccc(CNS(=O)(=O)c2ccc(-c3cc(C(F)(F)F)on3)s2)cc1 | 2.3% | . | . | . | .
SMILES | PINK1 expr mod | KB-V1 MDR tox | KB-3-1 tox | MCF10A rereplic | SW480 rereplic
COC(=O)Nc1nc(C)c(C(=O)c2ccccc2)s1 | 5.2% | 7.31µM* | ? | 9.2µM* | 14.6µM*
COc1ccc(Nc2nc3ccccc3n3nnnc23)cc1 | 5.7%[38.3 µM] | 5.8µM* | i | 8.5% | 3.5%
C=CCc1ccc(OCCOc2cccc3ccc(C)nc23)c(OC)c1 | 3.9%[38.3 µM] | ? | ? | 11.6µM* | ?
Cc1cccc(Nc2nc3ccccc3n3nnnc23)c1 | 4.6% | i | i | 1.4% | 9.9%
CCOC(=O)c1[nH]c(C)c(C(=O)OC(C)C(=O)Nc2ncc(Cl)cc2Cl)c1C (stereo not drawn) | 6.0% | 12.6µM* | ? | ? | -0.7%[9.22 µM]
O=C(Cc1ccc(F)cc1)NCCc1csc2nc(-c3ccccc3F)nn12 | 1.3% | i | i | . | .
Cc1ccc(-c2c[n+]3c(n2-c2ccccc2)CCC3)cc1 | 2.0% | i | 1.3µM* | 8.2µM* | ?
Cn1c(=O)c2cc(NC(=O)Cc3cccnc3)ccc2n1-c1ccc2ccccc2c1 | 4.6% | ? | ? | . | .
Cc1ccc(S(=O)(=O)Nc2cccc(-c3cn4ccsc4n3)c2)cc1 | 5.7% | 23.1µM* | ? | 13µM* | ?
O=C(NCCN1CCOCC1)c1ccc2c(c1)N(Cc1c(F)cccc1Cl)C(=O)c1ccccc1S2 | -1.3% | i | i | ? | 5.8µM*
CN(C)c1ccc(C(=O)OCC(=O)N2CCCC2)cc1 | 0.4% | i | i | -9.9% | -7.3%
Cc1ccc(Cn2c(CNC(=O)c3ccc(Cl)c([N+](=O)[O-])c3)nc3cccnc32)cc1 | 1.4% | . | . | . | .
O=C(NC1CCCCCCC1)C1CCN(c2nc3ccccc3o2)CC1 | -2.4%[38.3 µM] | 2.31µM* | 18.4µM* | -2.6% | 0.2%
COc1ccc(-c2cc(-c3nnc(COC(=O)C4CC4C)o3)c3ccccc3n2)cc1OC (stereo not drawn) | 1.6% | ? | i | ? | 16.4µM*
COC(=O)/C=C1\OCc2ccc(C)cc21 | . | i | i | . | .
Cc1cccc2sc(N(CCN(C)C)C(=O)/C=C/c3cccs3)nc12 | 3.2% | 18.4µM* | ? | 23.1µM* | ?
CSc1nc(-c2ccc(N(C)C)cc2)c(C#N)c(=O)n1C | ? | i | i | 11.6µM* | 7.31µM*
CN1C/C(=C\c2ccc(N3CCOCC3)cc2)C(=O)/C(=C/c2ccc(N3CCOCC3)cc2)C1 | 7.2% | 20.6µM* | ? | 18.4µM* | ?
CCOC(=O)C1C(=O)OC(C)(C)C1C(C)C(=O)c1ccc(C)cc1C (stereo not drawn) | -1.7% | i | i | -3.7% | -0.6%
CCN(CC)C(=O)Cn1c(=O)cc(C)c2c(C)nn(-c3cccc(Cl)c3C)c21 | 0.4% | i | i | . | .
CCc1ccc(NC(=O)CSc2nc3ccccc3c(=O)n2CCCC(=O)N2CCCC2)cc1 | ? | 2.91µM* | ? | ? | ?
Cc1ccc(C(=O)/C=C/c2ccc3c(c2)OCCO3)c(O)c1 | 0.7% | i | i | ? | -2.5%
